Source: PubChem BioAssay (NCI)
This is part of a sample that, as a whole, favours compounds with a hit. Of some 83,000 tested, about 20% had one in any assay.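 Treatment: one concentration, 48 hours, 96-well format. Scoring: percent growth, with anything below 10 considered active.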 A number with no mark means an inactive call. Activity calls are given as the source filed them.

Experiments:
Assay in all cases: NCI-60 one-dose screen, 48 h (100 = growth as untreated, 0 = no growth, -100 = all killed)
Conditions in all cases: 10 µM
SR leukemia = test system: SR leukemia
RPMI-8226 leukemia = test system: RPMI-8226 leukemia
OVCAR-8 ovarian = test system: OVCAR-8 ovarian
OVCAR-5 ovarian = test system: OVCAR-5 ovarian
OVCAR-4 ovarian = test system: OVCAR-4 ovarian
SK-OV-3 ovarian = test system: SK-OV-3 ovarian
IGROV1 ovarian = test system: IGROV1 ovarian
OVCAR-3 ovarian = test system: OVCAR-3 ovarian
HS 578T breast = test system: HS 578T breast
NCI/ADR-RES ovarian = test system: NCI/ADR-RES ovarian
T-47D breast = test system: T-47D breast
MDA-MB-435 melanoma = test system: MDA-MB-435 melanoma
SW-620 colon = test system: SW-620 colon
MCF7 breast = test system: MCF7 breast
HCT-116 colon = test system: HCT-116 colon
HCC-2998 colon = test system: HCC-2998 colon
KM12 colon = test system: KM12 colon
BT-549 breast = test system: BT-549 breast

SMILES	growth (SR leukemia)	growth (RPMI-8226 leukemia)	growth (OVCAR-8 ovarian)	growth (OVCAR-5 ovarian)	growth (OVCAR-4 ovarian)	growth (SK-OV-3 ovarian)	growth (IGROV1 ovarian)	growth (OVCAR-3 ovarian)	growth (HS 578T breast)	growth (NCI/ADR-RES ovarian)	growth (T-47D breast)	growth (MDA-MB-435 melanoma)	growth (SW-620 colon)	growth (MCF7 breast)	growth (HCT-116 colon)	growth (HCC-2998 colon)	growth (KM12 colon)	growth (BT-549 breast)
CN(C)CCOc1cccc(NC2=C(Cl)C(=O)C(Nc3cccc(OCCN(C)C)c3)=C(Cl)C2=O)c1	-18.2% (active)	-46.9% (active)	-94.9% (active)	-53.9% (active)	-100% (active)	94.9%	-76.6% (active)	-97.3% (active)	0.785% (active)	57.2%	-42.1% (active)	-68.6% (active)	-54.9% (active)	-40.8% (active)	-89.4% (active)	11.6%	34.4%	
S=C1N(c2ccccc2)CN(C2CCCCC2)CN1c1ccccc1	102%	103%	75%	104%	96.5%	117%	95.9%	106%	63.2%	103%	94.3%		104%	88.7%		102%	110%	
COc1ccc(N(C)c2ncnc3occ(C)c23)cc1	-36.1% (active)	-36.1% (active)	-21.9% (active)	28.1%	40.2%	19.9%	-11.1% (active)	-39.9% (active)	110%	-16.2% (active)	67.1%	7.12% (active)	33.9%	9.66% (active)	-11.9% (active)	7.26% (active)	-33.2% (active)	
O=[N+]([O-])c1cc(Cl)cc(Cl)c1O	103%	103%	103%	103%	108%	91.3%	104%	109%	97.6%	97.6%	93%	98.5%	103%	104%	93.5%	105%	98.9%	
CN(C)CCCSc1ccccc1NC1=C(Cl)C(=O)C(Nc2ccccc2SCCCN(C)C)=C(Cl)C1=O	2.97% (active)	45.8%	-26.5% (active)	33.4%	-95.3% (active)	93.6%	-63.5% (active)	-93% (active)	87.1%	72.4%	-42.8% (active)	92.1%	-34.3% (active)	-50% (active)	4.82% (active)	103%	80.2%	
CCOC(=O)C(C)(c1ccccc1)c1ccccc1	100%	101%	105%	107%	111%	98.9%	106%	107%	111%	106%	99.1%	106%	105%	99.6%	102%	109%	96.4%	
O=[N+]([O-])c1ccc(/C(=C/c2ccccc2)[n+]2ccccc2)cc1	102%	98.3%	97%	98%	100%	119%	109%	127%		116%	112%	101%	103%	98.7%	107%	126%	125%	109%
CCN(CC)CCCOc1cccc2c1C(=O)c1cccc(OCCCN(CC)CC)c1C2=O	3.15% (active)	18.6%	28.1%	55.8%	32.9%	41.5%	25.8%	35%	58.4%	35.3%	61.7%	39.7%	24.4%	11.9%	22.5%	57.4%	40.9%	
C1CN(CC2CCC(CN3CCOCC3)O2)CCO1 (centres undefined)	61.7%	92.3%	104%	109%	107%	90.2%	108%	112%	104%	101%	81.5%	104%	92.2%	53.2%	89%	102%	105%	
N#Cc1cnn(C(=O)c2nn(-c3ccc(Cl)cc3)cc2O)c1N	-35.5% (active)	-37% (active)	10.1%	30.6%	18.8%	8.44% (active)	12.5%	-0.517% (active)	75.9%	3.25% (active)	3.29% (active)	19.1%	38%	10.9%	6.75% (active)	11.9%	19.1%	
CSc1nc2c(c(=O)n1C)CN(Cc1ccccc1)C(=O)CN2	-9.52% (active)	109%	106%	94.4%	91%	99%	97.6%	98.6%	101%	85.5%	95%	60%	95.7%	89.6%	92.6%	85.4%	85.7%	
O=S(=O)(O)c1ccc(Cl)cc1	92.5%	102%	101%	103%	114%	92.6%	103%	103%	101%	99%	97.8%	109%	101%	91.4%	98.4%	98.9%	99.2%	
CN(C)CCCOc1ccc(NC2=C(Cl)C(=O)C(Nc3ccc(OCCCN(C)C)cc3)=C(Cl)C2=O)cc1	-1.57% (active)	-44.1% (active)	-68.3% (active)	-60.6% (active)	-98.9% (active)	24.4%	-68.2% (active)	-98.3% (active)	-0.291% (active)	8.96% (active)	-39.3% (active)	-89% (active)	-58.4% (active)	-49.4% (active)	-86.9% (active)		-63% (active)	
CC(CN(C)C)Oc1ccccc1NC1=C(Cl)C(=O)C(Nc2ccccc2OC(C)CN(C)C)=C(Cl)C1=O (centres undefined)	-9.43% (active)	-34.5% (active)	-85.3% (active)	-72.2% (active)	-97.6% (active)	58.9%	-76.4% (active)	-96.2% (active)	3.54% (active)	-24.5% (active)	-42% (active)	-71% (active)	-66.5% (active)	-47% (active)	-70.3% (active)	-87.4% (active)	-1.19% (active)	
NNC(=O)Oc1c(Cl)cc(Cl)cc1[N+](=O)[O-]	87.5%	105%	109%	104%	113%	102%	101%	107%	104%	101%	98.5%	107%	105%	87.9%	102%	103%	106%	
CCOC(=O)C1=CSC2=NC3=C(CCC/C3=C\c3cc(OC)c(OC)c(OC)c3)C(c3cc(OC)c(OC)c(OC)c3)N12 (centres undefined)	31.2%	22.4%	13.5%	75.7%	72.3%	102%	89.7%	57.1%	46.8%	3.63% (active)	88.9%	21%	44.9%	29.9%	19.2%	75.1%	-21.8% (active)	
Nc1ncnc2c1ncn2C1(CO)OCC(O)C(O)C1O (centres undefined)	109%	104%	102%	109%	111%	98.2%	105%	103%	104%	98.6%	96.2%	107%	110%	101%	108%	101%	98.6%	
CN(C)CCOc1ccccc1NC1=C(Cl)C(=O)C(Nc2ccccc2OCCN(C)C)=C(Cl)C1=O	19%	82.7%	26.6%	109%	-99% (active)	119%	10.5%	-96% (active)	98.4%	92.8%	-37.6% (active)	86.4%	-50% (active)	-53.9% (active)	-75.3% (active)	101%	93.6%	
CC1=NN(C(=O)c2nn(-c3ccc(Cl)cc3)cc2O)C(=O)C1	-39.3% (active)	13.7%	29.4%	63.5%	29.9%	34%	34.8%	-6.37% (active)	31.8%	31.6%	48.5%	59.8%	46.3%	52.4%		54.1%	49%	
